This passage reports growth results from PubChem BioAssay (NCI).

Some test systems named below: NCI-H23 lung; NCI-H226 lung; NCI-H322M lung; HOP-62 NSCLC; NCI-H460 lung; HOP-92 NSCLC; NCI-H522 lung; A549/ATCC NSCLC; 786-0 renal; COLO 205 colon.
Experiment in all cases: NCI-60 one-dose screen, 48 h (100 = growth as untreated, 0 = no growth, -100 = all killed)
Common to all, as to settings: 10 µM unless noted

Values joined by “and” are separate entries in the source; they are usually repeats but may differ in a detail not shown here. Equal values may be shown once. This is part of a sample that, as a whole, favours compounds with a hit. Of some 83,000 tested, about 20% had one in any assay.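 Step 1: grow cells in 96-well plates. Step 2: add test compound at a single concentration. Step 3: incubate 48 h. Step 4: record percent growth.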 Active and inactive are the calls of the source. The calls were made as follows: active = growth percent below 10; inactive = the rest.

For the compound `COc1ccc(/C=N/NC(=O)c2c(N)nn(C)c2Nc2ccccc2)cc1`, the growth in the test on NCI-H23 lung is 66.9% (inactive); with NCI-H226 lung, 51.6% (inactive); in the test with NCI-H322M lung, 90% (inactive); with HOP-62 NSCLC, 38.8% (inactive); with NCI-H460 lung, 14.6% (inactive); with HOP-92 NSCLC, 46.8% (inactive). In addition, the growth with NCI-H522 lung is 19.3% (inactive); with A549/ATCC NSCLC, 57.1% (inactive); in the test with 786-0 renal, 58% (inactive); in the test with COLO 205 colon, 35.8% (inactive).
`COc1ccc2sc(NC(=O)CCCCCCNC(=O)C(O)(O)C(F)(F)F)nc2c1`: the growth in the test on NCI-H23 lung is 1.72% (active); in the test with NCI-H226 lung it was 24.6% (inactive); in the test on NCI-H322M lung, 4.96% (active); with HOP-62 NSCLC, -3.09% (active); in the test with NCI-H460 lung it was 7.12% (active); in the test on HOP-92 NSCLC, -12.7% (active). For the same compound, the growth in the test on NCI-H522 lung is -42.7% (active); in the test on A549/ATCC NSCLC, 2.41% (active); in the test on 786-0 renal, 13.1% (inactive); in the test with COLO 205 colon, -69.9% (active).
For `C/C=C/CC(C)C(O)[C@H](NC(=O)[C@@H]1CCCN1C(=O)[C@](C)(CC)NC(=O)CCCCCCCCC)C(=O)N[C@@](C)(CC)C(=O)N[C@@H](CCC(N)=O)C(=O)N[C@H](CCC(N)=O)C(=O)NC(C)(C)C(=O)NC(C)(C)C(=O)N[C@@H](CCC(N)=O)C(=O)N[C@H](CC(C)C)C(=O)N[C@H](CO)CC(C)C` (stereo not given in full), the growth in the test with NCI-H23 lung is 68.4% (inactive) and -71.3% (active); in the test with NCI-H226 lung, 49% (inactive) and -24.9% (active); in the test on NCI-H322M lung it was 69.8% (inactive) and -15.9% (active); in the test on HOP-62 NSCLC it was 56.3% (inactive) and -78.5% (active); in the test on NCI-H460 lung it was 63.6% (inactive) and -72.2% (active); with HOP-92 NSCLC it was 75.3% (inactive) and -53.5% (active). In addition, the growth is 14.7% (inactive) and -74.4% (active) in the test on NCI-H522 lung; 76% (inactive) and 9.75% (active) with A549/ATCC NSCLC; 47.7% (inactive) and -80.3% (active) in the test with 786-0 renal; 48.7% (inactive) and -50.7% (active) with COLO 205 colon.
As to `CCCc1[nH]c(-c2cc(N)ccc2Cl)c2c1C(=O)CCCC2`, the growth with NCI-H23 lung was 93.3% (inactive); with NCI-H226 lung, 98.1% (inactive); with NCI-H322M lung, 89.1% (inactive); in the test on HOP-62 NSCLC, 94.5% (inactive); with NCI-H460 lung it was 102% (inactive); with HOP-92 NSCLC, 81.6% (inactive). For the same compound, the growth in the test on NCI-H522 lung is 90.9% (inactive); in the test with A549/ATCC NSCLC, 91.9% (inactive); in the test with 786-0 renal, 91% (inactive); with COLO 205 colon, 121% (inactive).
For `C#C[C@]1(O)CC[C@H]2[C@@H]3CC=C4c5sc(N6CCN(C)CC6)nc5CC[C@]4(C)[C@H]3CC[C@@]21C`, the growth in the test on NCI-H23 lung is 57% (inactive); in the test on NCI-H226 lung it was 86.8% (inactive); with NCI-H322M lung it was 77.4% (inactive); in the test on HOP-62 NSCLC it was 54.8% (inactive); in the test on NCI-H460 lung, 49.2% (inactive); with HOP-92 NSCLC, 82.7% (inactive). For the same compound, the growth in the test on NCI-H522 lung is 28.1% (inactive); in the test with A549/ATCC NSCLC it was 54.7% (inactive); in the test with 786-0 renal, -39.2% (active); with COLO 205 colon it was 66.5% (inactive).
As to `CC(=O)c1c([Si](C)(C)C)c2cc(C#N)ccn2c1C(=O)c1ccc(Br)cc1`, the growth was 84.1% (inactive) in the test with NCI-H23 lung; 76.9% (inactive) with NCI-H226 lung; 85.3% (inactive) in the test with NCI-H322M lung; 88.3% (inactive) in the test on HOP-62 NSCLC; 95.5% (inactive) in the test with NCI-H460 lung; 81.9% (inactive) in the test with HOP-92 NSCLC. For the same compound, the growth with NCI-H522 lung is 70.5% (inactive); in the test on A549/ATCC NSCLC, 90.3% (inactive); in the test with 786-0 renal, 76.5% (inactive); in the test with COLO 205 colon it was 104% (inactive).
In the case of `Cc1ccc2c(n1)C(=O)C(Cl)=C(Nc1ccc(C(C)C)cc1)C2=O`, the growth in the test on NCI-H23 lung was -56.9% (active); in the test with NCI-H226 lung it was 61.4% (inactive); with NCI-H322M lung it was 84.4% (inactive); in the test on HOP-62 NSCLC it was 126% (inactive); in the test with NCI-H460 lung, 79.7% (inactive); in the test on HOP-92 NSCLC, 17.1% (inactive). Moreover, the growth was -13.7% (active) in the test on NCI-H522 lung, 67.8% (inactive) with A549/ATCC NSCLC, 75.6% (inactive) in the test with 786-0 renal and 111% (inactive) with COLO 205 colon.
`N#Cc1c(-c2cccs2)cc(-c2cnccn2)nc1SCC(=O)N/N=C/c1cccs1`: the growth is 56.6% (inactive) in the test on NCI-H23 lung; 68.9% (inactive) in the test on NCI-H226 lung; 73.1% (inactive) in the test with NCI-H322M lung; 38.8% (inactive) in the test on HOP-62 NSCLC; 20.8% (inactive) in the test with NCI-H460 lung; 30.1% (inactive) with HOP-92 NSCLC. In addition, the growth in the test with NCI-H522 lung was 73.1% (inactive); with A549/ATCC NSCLC, 19.4% (inactive); in the test with 786-0 renal, 16.6% (inactive); in the test on COLO 205 colon, 53.5% (inactive).
With `O=C(/C=C/c1cccc(Br)c1)c1cccc(OCCCCOc2cccc(C(=O)/C=C/c3cccc(Br)c3)c2)c1`, the growth in the test with NCI-H23 lung is 98% (inactive); with NCI-H226 lung, 103% (inactive); with NCI-H322M lung, 103% (inactive); in the test with HOP-62 NSCLC, 107% (inactive); in the test with NCI-H460 lung, 100% (inactive); in the test on HOP-92 NSCLC, 115% (inactive). Also, the growth in the test with NCI-H522 lung was 98.1% (inactive); with A549/ATCC NSCLC, 98.8% (inactive); in the test on 786-0 renal, 106% (inactive); in the test on COLO 205 colon it was 115% (inactive).
Regarding `CCc1cc2c(cc1Cl)nc1c(=O)[nH]c(=O)nc-1n2CCOCC(C)C`, the growth with NCI-H23 lung is 67.7% (inactive); with NCI-H226 lung, 39.4% (inactive); in the test on NCI-H322M lung, 54.9% (inactive); in the test on HOP-62 NSCLC it was 100% (inactive); in the test with NCI-H460 lung, 49.3% (inactive); with HOP-92 NSCLC, 126% (inactive). The growth is 55.6% (inactive) in the test on NCI-H522 lung, 67.1% (inactive) with A549/ATCC NSCLC, 70.3% (inactive) with 786-0 renal and 21.3% (inactive) in the test with COLO 205 colon.
`CCCCCCCCCCCC(=O)NC(C)(C)C(=O)N1CCCC1C(=O)NC(C)(C)C(=O)NC(C)(C)C(=O)N1CCCC1C(=O)NC(C)(C)C(=O)NC(C)(C)C(=O)N1CCCC1C(=O)NC(C)C(=O)NCCC(=O)NC(C)C(=O)NC(C)(C)C(=O)NC(C)(C)C(=O)NC(C)(C)C(=O)NCCC(=O)NC(C)(C)C(=O)NC(C)(C)C(=O)NC(C)(C)C(=O)NC(C)C(=O)NCCC(=O)O` (stereo not given): the growth was -92.9% (active) with NCI-H23 lung; -61.8% (active) with NCI-H226 lung; -99.6% (active) in the test on NCI-H322M lung; -93.3% (active) with HOP-62 NSCLC; -79.7% (active) in the test with NCI-H460 lung; -96% (active) in the test on HOP-92 NSCLC. Further, the growth with NCI-H522 lung is -89.8% (active); in the test on A549/ATCC NSCLC, -77.9% (active); with 786-0 renal, -96.3% (active); with COLO 205 colon, -89.2% (active).
`O=C(COc1ccc(/C=C2\C(=O)Nc3ccc(F)cc32)cc1)Nc1ccccc1`: the growth was 95% (inactive) in the test on NCI-H23 lung; 96.6% (inactive) in the test with NCI-H226 lung; 99.3% (inactive) in the test with NCI-H322M lung; 99.5% (inactive) with HOP-62 NSCLC; 96.1% (inactive) with NCI-H460 lung; 116% (inactive) in the test on HOP-92 NSCLC. The growth with NCI-H522 lung was 93.9% (inactive); in the test on A549/ATCC NSCLC it was 96.7% (inactive); in the test on 786-0 renal, 105% (inactive); in the test on COLO 205 colon it was 113% (inactive).
